Results published in ChEMBL document CHEMBL3988442, “University of Dundee, Small-Polar-MMV Screening Library” (2021).
In all, about 48,000 compounds went through this assay and about 13,000 (27%) showed an effect of 50% or more. The list shows a part of the results.

system: Wolbachia pipientis; experiment: Anti-Wolbachia Cell-Based Screen; format: functional; design: scale not given: in the data most compounds retested in dose-response had high values; details: 5 µM

| SMILES | Percent Effect [%] |
| --- | --- |
| Cc1ccc(N2CCCC(NCc3ccc(C)s3)C2)nn1 (configuration not stated) | 102.5 |
| CC(=O)Nc1sc2c(c1C(=O)O)CCc1ccccc1-2 | 112.1 |
| CC(C)(C)c1n[nH]c(C2CN(Cc3ncc[nH]3)CCO2)n1 (configuration not stated) | -4.416 |
| CCn1cc(CN2CCCN(C(=O)CCc3cccs3)CC2)cn1 | 101.9 |
| Cc1nc(C)c(C(=O)NCCNc2cc(N3CCCC3)ncn2)s1 | 20.28 |
| CN(C)c1nc2c(c(N3CCC4(CCCNC4=O)C3)n1)CCCC2 (configuration not stated) | 9.775 |
| Cc1nn(C)c(N(C)C)c1CNCc1ccccc1Cn1cncn1 | 3.483 |
| O=C(c1cnccn1)N1CCN(Cc2csc(-c3ccccc3)n2)CC1 | 5.031 |
| Cc1ccc(C(=O)N2CCC3(CC2)c2ccccc2[C@@H](N)[C@@H]3O)cc1F | -5.913 |
| Cc1cccc(Nc2cc(C)nc(C3CCCCN3CC(N)=O)n2)n1 (configuration not stated) | 123.2 |
| Cc1nc(O)cc(C2CCN(C(=O)c3ccsc3)CC2)n1 | -4.98 |
| Cc1[nH]c(-c2ccccc2)nc1C(=O)N1CCC(O)(CO)CC1 | -2.686 |
| CCOCCn1c(=O)n(CCC(C)C)c2ncc(C(=O)O)cc21 | -3.937 |
| Cc1csc(C2CCCCN2C(=O)Cn2cncn2)n1 (configuration not stated) | -6.402 |
| CC(C)n1cc(CN2CCCN(C(=O)COC3CCCC3)CC2)cn1 | 98.23 |
| CC(=O)N1CCCC1C(=O)NCCOc1c(C)cccc1C (configuration not stated) | 70.88 |
| CCN(CC(O)c1ccc(C)cc1)C(=O)NC(C)C (configuration not stated) | 91.44 |
| O=C(CC(F)(F)F)N1CCCC(c2nccn2Cc2ccncc2)C1 (configuration not stated) | -5.55 |
| CC(C)c1nc(C2CCCN2CCCc2nc3ccccc3o2)no1 (configuration not stated) | 6.375 |
| Cc1nn(C)c(Cl)c1C1CCCN1C(=O)c1ccc2nncn2c1 (configuration not stated) | -0.8221 |
| c1ccc(-c2nc(CN3CCCC3Cn3cncn3)cs2)cc1 (configuration not stated) | -3.695 |
| CC(C)c1noc(C(C)N2CCC(c3nc4ccccc4o3)CC2)n1 (configuration not stated) | 1.795 |
| CC(C)[C@]1(O)CN(C(=O)COCC(N)=O)C[C@H]1C | 89.06 |

| SMILES | Percent Effect [%] |
| --- | --- |
| CC(C)c1nc2n(n1)CC(NCCc1cccs1)CC2 (configuration not stated) | 0.7675 |
| CCC1(CO)CCCN(C(=O)c2ccc(N3CCN(C)CC3)cc2)C1 (configuration not stated) | -10.61 |
| O=C(CN1CCS(=O)(=O)CC1)NCc1cccc(Br)c1 | -5.799 |
| CCN1CC(C(=O)NC(C)(C)CC(C)(C)C)CC1=O (configuration not stated) | 2.297 |
| CCOc1ccccc1CN(CC)Cc1ccc(S(=O)(=O)NC)cc1 | 14.99 |
| O=C(O)c1ccc2[nH]cc(CN3CCOCC3)c2c1 | -9.058 |
| COCCO[C@H]1CCN(Cc2cccnc2)[C@H]1Cc1cccnc1.O=C(O)C(F)(F)F.O=C(O)C(F)(F)F.O=C(O)C(F)(F)F | 107.4 |
| FC(F)(F)Oc1ccc(-c2c[nH]c([C@@H]3COCCN3)n2)cc1 | -3.996 |
| O=C1COC[C@H]([C@H](O)c2ccc(NC(=O)c3cccnc3)cc2)N1 | -8.221 |
| CC(=O)N1CCN(Cc2ccsc2)CC2(CC(=O)N(C)C2)C1.O=C(O)C(F)(F)F (configuration not stated) | 101.7 |
| CCNC(=O)C1CCCN(C(=O)Nc2cc(C#N)ccc2OCC)C1 (configuration not stated) | 2.708 |
| Cc1ccc(N2CCCC(NCC(=O)Nc3cc(C)nn3C)C2)nn1 (configuration not stated) | 95.11 |
| CS(=O)(=O)N1C[C@H](C(=O)Nc2cccnc2)[C@@H]2CCO[C@@H]2C1.O=C(O)C(F)(F)F | -6.028 |
| CSCc1noc(CN2CCC3(CC2)CC(=O)N(CC=C(C)C)C3)n1 | 10.72 |
| CN(Cc1cccnc1)[C@@H]1CN(Cc2nccn2C)[C@@H]2CCCO[C@H]12.O=C(O)C(F)(F)F.O=C(O)C(F)(F)F.O=C(O)C(F)(F)F.O=C(O)C(F)(F)F | 107.5 |
| CC(=O)Nc1cccc(Cn2nc(C)nc2C)c1 | 5.981 |
| CC(C(=O)Nc1ccc(N2CCCCC2)nc1)n1cncn1 (configuration not stated) | 95.56 |
| O=C(c1nn(-c2ccccc2F)cc1O)N1CCCC1 | -1.057 |
| Fc1ccc(CN2CCCC2Cn2cccn2)c2ncccc12 (configuration not stated) | -3.711 |
| c1ccc(NCCn2cc(C3CCCNC3)nn2)cc1 (configuration not stated) | -6.163 |
| O=C(NCCNc1ncccn1)N1CCCC(C(F)(F)F)C1 (configuration not stated) | -15.03 |
| CCCc1cc(C(=O)N2Cc3cnc(C(C)(C)C)nc3C2)ccn1 | -16.23 |
| Cc1nc(C)c(CC(=O)N2C[C@@H](C(=O)O)[C@H](c3ccccc3C)C2)s1 | -4.112 |

| SMILES | Percent Effect [%] |
| --- | --- |
| COc1cccc2c1OCC(CNC(=O)Cn1ccnc1C)C2 (configuration not stated) | -7.516 |
| Cn1cc(CCNC(=O)C2(c3cccc(Cl)c3)CC2)cn1 | 11.84 |
| O=C(NCC1CCCN(C(=O)NCCc2ccccc2)C1)c1ccco1 (configuration not stated) | -12.18 |
| CCC(C)Oc1cc(C(=O)Nc2nnc(C(C)C)[nH]2)ccn1 (configuration not stated) | -13.47 |
| CCc1nc(CN2CCCC(NCc3nc4cccnc4[nH]3)C2)no1 (configuration not stated) | -2.824 |
| O=C1CCC(=O)N1c1nn(Cc2ccc(F)cc2)cc1Cl | 96.9 |
| CC1(c2ccccc2)CCCN(Cc2cncn2C2CC2)C1 (configuration not stated) | -17.5 |
| CC(c1nc(C2CC2)no1)N(C)Cc1ccc(C#N)cc1 (configuration not stated) | 15.66 |
| Cc1ccc(CC(=O)N2CCCCC2c2nc(C)cs2)cn1 (configuration not stated) | 2.602 |
| CN(C)C(=O)CNC(=O)c1ccc2ccc(N(C)CC3CC3)n2c1 | 99.28 |
| Cn1c(N)nnc1SCC1OCCc2ccccc21 (configuration not stated) | -8.673 |
| Cc1ccc(C(=O)N2CCC3(CC2)CC(c2ccccc2)C(=O)N3)o1 (configuration not stated) | -4.481 |
| CNC(=O)c1cn2cc(-c3cccc(Cl)c3)n(CC3CC3)c(=O)c2n1 | -6.691 |
| OCc1ccc(CN2CCC(n3cc(-c4ccc(F)cc4)nn3)CC2)o1 | -0.1205 |
| CCc1cnc(CN(C(C)=O)C2CCN(CC3(O)CCCCC3)C2)o1 (configuration not stated) | 86.51 |
| CCNc1ncc(CN2C[C@H](C3CC3)[C@@H](N)C2)cn1 | -8.073 |
| O=C(c1ccnn1-c1ccc2ccccn12)N1CCOCC1 | 95.26 |
| CCc1noc(CN(CCc2ccccc2)C2CCN(C)CC2)n1 | 1.802 |
| CC(=O)c1cc(CN2C[C@@H](CN3CCCC3)[C@@H](CO)C2)n(C)c1 | 0.4917 |
| CC(C)(C)c1noc(OCC(=O)NC2CCCC2)n1 | -14.46 |
| CCCS(=O)(=O)C(C)C(=O)Nc1ccc2oc(C3CC3)nc2c1 (configuration not stated) | 3.211 |
| CCN(C)S(=O)(=O)NC(C)c1cnc(N(C)C2CCCCC2)nc1C (configuration not stated) | -0.2104 |
| CC1CN(C)CCN1Cc1cccc(C(=O)NCc2ccco2)c1 (configuration not stated) | 11.16 |

| SMILES | Percent Effect [%] |
| --- | --- |
| CC(=O)N(Cc1ccoc1)C1CCCCC1 | 5.985 |
| O=C(Cc1ccsc1)N1C[C@@H]2OCCN(c3cnccn3)[C@@H]2C1.O=C(O)C(F)(F)F | 19.14 |
| CC(c1nc(C2CC2)no1)N1CCN(CCc2ccncc2)CC1 (configuration not stated) | -3.98 |
| CCCn1ncc(CN2C[C@@H]3CCCN3C[C@@H]2Cc2ccccc2)c1C | 119.2 |
| CC(C)n1nc(CNc2ncccn2)c2c1CN(C1CCOCC1)CC2.O=C(O)C(F)(F)F | 3.818 |
| COC1CCN(Cc2csc(C(C)C)n2)CC1 | -2.369 |
| CCc1nccn1-c1cncc(C2CCCN2Cc2cccnc2)n1 (configuration not stated) | -2.141 |
| CC(C)N1CCC(CC(=O)N2CCC(C(O)c3nccn3C)CC2)CC1 (configuration not stated) | 112.6 |
| Cc1csc(C2(NC(=O)NCCN3CCOCC3)CCCC2)n1 | -11.69 |
| CC(C)n1nc2c(cc1=O)CN(Cc1nnc(C3CC3)o1)CC2 | 15.52 |
| CC(=O)Nc1c(C)noc1/C=C\c1ccc(C)c(S(=O)(=O)NC2CC2)c1 | 113.9 |
| O=C(CN1CCOC1=O)N1CCc2nnc(-c3ccccc3)n2CC1 | 3.396 |
| Nc1nccnc1C(=O)N(Cc1ccccc1O)CC1CCCO1 (configuration not stated) | -11.08 |
| O=C(O)C(F)(F)F.O=C(O)C(F)(F)F.c1cnc(N2CCCC3(CCN(c4ncccn4)C3)C2)nc1 (configuration not stated) | 103.8 |
| Cc1ncncc1C(=O)Nc1cnn(CC(=O)NC2CCCC2)c1 | 0.1635 |
| CN(C)C(=O)N1Cc2nnn(C)c2C(COCC2CC2)C1 (configuration not stated) | 7.957 |
| COc1cc2c(cc1CNC(=O)C(C)n1ccnc1C(C)C)CCC2 (configuration not stated) | -11.78 |
| CCNc1ncc(C(=O)NCCCc2ccncc2)cn1 | -5.909 |
| Cc1ccc2nc(-c3cnc(N)nc3)cc(C(=O)N(C)C)c2c1 | -1.148 |
| O=C(CCc1ccsc1)N1CCC(N2CCNC2=O)CC1 | 88.84 |
| COc1ccc(CNC(C)c2cnn(C)c2)cc1OC1CCCC1 (configuration not stated) | 106.9 |
| c1cc(C2CN(C3CCCCC3)C2)n[nH]1 | 79.34 |
| O=C(O)C(F)(F)F.O=C1CC(c2ccccc2)C2(CCN(C(=O)c3ccncc3F)CC2)N1 (configuration not stated) | 7.558 |

| SMILES | Percent Effect [%] |
| --- | --- |
| CS(=O)(=O)N1CC[C@]2(O)CCN(CCCC(=O)c3ccccc3)C[C@@H]2C1 | 92.75 |
| Cn1ncc(NC(=O)Cn2ccc(-c3ccc(F)cc3)n2)n1 | 6.673 |
| Cl.Cn1nc(C2CCCN(Cc3cc(F)cc(F)c3)C2)c2nccnc21 (configuration not stated) | 114.5 |
| CC(C)S(=O)(=O)N1C[C@H]2OC(=O)N(CCc3cccc(Cl)c3)[C@H]2C1 | -13.46 |
| CNS(=O)(=O)CC1CCCN1C(=O)c1ccc2cc[nH]c2c1 (configuration not stated) | -9.261 |
| Cc1cc(N2CCCC(O)CC2)n2nc(C)c(C)c2n1 (configuration not stated) | -2.095 |
| COc1ccc(C(C(=O)O)N2CCCN(C3CCCC3)CC2)cc1OC (configuration not stated) | 14.25 |
| O=C(NC1CC(F)(F)C1)[C@]12COC[C@H]1CN(Cc1ccccc1)C2.O=C(O)C(F)(F)F | -29.2 |
| CN1CCCC1c1nnc2n1CCN(S(=O)(=O)c1ccccc1Cl)CC2 (configuration not stated) | 104.7 |
| Cc1cccc(N2CCc3ncnc(C4CC4)c3CC2)n1.O=C(O)C(F)(F)F | -0.7923 |
| CC(C)c1cc(C(=O)N2CCC3(CC2)c2ccccc2[C@@H](N)[C@@H]3O)cs1 | 119.3 |
| O=C(Nc1cc(C(F)(F)F)c[nH]c1=O)C1CCCO1 (configuration not stated) | 93.32 |
| CS(=O)(=O)c1ccc2c(c1)nc1n2[C@@H](CNCc2cccnc2)COC1 | 6.164 |
| CCNC(=O)NC(=O)CNC(C)(CC)c1nccs1 (configuration not stated) | 7.409 |
| CCN(CC)C(=O)Nc1ccc(N2CCSCC2)cc1C | -12.7 |
| Cc1nnc(NC(=O)NCc2ccnc(N(C)C)c2)s1 | 99.1 |
| CCn1ccc(NC(=O)CN2C(=O)CC(C)(C)c3ccccc32)n1 | 127.7 |
| Cc1[nH]ncc1C(=O)N1CCCC(n2cncn2)C1 (configuration not stated) | -1.83 |
| CCn1cc(S(=O)(=O)N2CCCCCC2c2cc(C)on2)cn1 (configuration not stated) | 92.08 |
| CCc1nc(C)c(C(=O)N(C)Cc2cnn(-c3cccc(OC)c3)c2)s1 | -4.854 |
